Records with an inconclusive call do not appear. Unmarked numbers belong to inactive results. Calls follow the shape of the dose curve; as a rule, active = well fitted activation curve with a large enough effect in the signal ratio in the repeat runs (not every such curve was filed as active); inconclusive = weak or mixed curves; inactive = flat fitted curve, though single readings scatter; the % refers to the signal ratio.
% is scaled to controls: 0 for no effect and ±100 for the full control effect.

The assay is described as follows: qHTS assay to identify small molecule agonists of the hypoxia (HIF-1) signaling pathway (AID 1224846). Particulars: HRE-bla ME-180 cells, beta-lactamase ratio, 17 h; series mostly up to 76.8 µM; activation: at the top concentration. From the text: U.S. Tox21 Program National Center for Advancing Translational Sciences [NCATS] NIH Chemical Genomics Center [NCGC] U.S. Environmental Protection Agency [EPA] National Institutes of Environmental Health Sciences [NIEHS] National Toxicology Program [NTP] U.S. Food and Drug Administration [FDA] Tox21 Assay Overview: Hypoxia-inducible factor-1 (HIF-1) is the major hypoxia-regulated transcription factor that controls cellular responses to low oxygen concentration. HIF-1 is composed of two subunits: hypoxia responsive HIF-1-alpha and constitutively expressed HIF-1-beta, which is also known as aryl hydrocarbon receptor nuclear translocator. During hypoxic conditions, HIF-1-alpha heterodimerizes with HIF-1-beta and translocates into the nucleus where the HIF-1 complex binds to the hypoxia-response element (HRE) and activates expression of target genes such as VEGF (vascular endothelial growth factor). The HIF-1 pathway is essential to normal growth and development, and is involved in the pathophysiology of cancer, inflammation, and ischemia. Using a beta-lactamase reporter-gene under control of the hypoxia response element, a cell-based assay [CellSensor(TM) HRE-bla ME-180 from Life Technologies, Carlsbad, CA] was used to measure hypoxia-induced signaling. Tox21 10K library compounds were measured for their ability to induce the reporter gene activity.
Tox21 Assay Protocol Summary: HRE-bla ME-180 cells were dispensed at 2,000 cells per well in 6 uL of assay medium containing 0.5% dialyzed FBS into black wall/clear-bottom 1536-well plates using a Multidrop Combi (Thermo Scientific, Waltham, MA) dispenser. After the assay plates were incubated at 37C and 5% CO2 for 5 hrs, 23 nL of compounds dissolved in DMSO, positive controls or DMSO only was transferred to each well of the assay plate using a Pintool station (Kalypsys, San Diego, CA). The assay plates were incubated at 37C and 5% CO2 for 17 hrs. One uL of LiveBLAzerTM B/G FRET substrate (CCF4-AM) (Life Technologies) was added to each well using a Flying Reagent Dispenser (Aurora Discovery, San Diego, CA).
With `CC[N+](C)(CC)CCOC(=O)C(O)(c1ccccc1)C1CCCCC1` (stereo not given), the “activation” value was -1.74% [at 35.5 µM].

On to `COc1ccnc(CS(=O)c2nc3ccc(OC(F)F)cc3[nH]2)c1OC` (stereo not given), for which the “activation” value is -1.26% [at 35.5 µM]. As for `CN(C)C(=O)NC1(c2ccccc2)CCN(CC[C@@]2(c3ccc(F)c(F)c3)CN(C(=O)c3ccccc3)CCO2)CC1`, the figure is -1.19%; as for `Cc1cc(C(=O)O)ccc1[N+](=O)[O-]`, -0.282%; as for `NCC(=O)O`, -0.806% [at 15.8 µM]. `CCCCC/C=C\C/C=C\CCCCCCCC(=O)NC(C)c1ccccc1` (stereo not given): the “activation” value is 1.22% [at 35.5 µM]. As for `CC1=CC[C@H](C(C)C)C=C1`, the figure is 0.655%; as for `CC1CCC(=O)C1=O` (stereo not given), 0.166%; as for `CCNc1cc(O)ccc1C`, -1.44%. As for `OC(C#CCN1CCCC1)(c1ccccc1)c1ccccc1`, the figure is 1.03% [at 35.5 µM]. For `CC(=O)c1ccc2c(c1)N(CCCN1CCC(CCO)CC1)c1ccccc1S2`, the “activation” value was 0.799% [at 35.5 µM]. As for `CC(C)(CO)[N+](=O)[O-]`, the figure is -0.147%; as for `c1ccc(CNCCNCc2ccccc2)cc1`, -2.78% [at 35.5 µM]; as for `Nc1cccc([N+](=O)[O-])c1`, -0.287%. Then `O=C(O)c1ccc(S(=O)(=O)O)cc1C(=O)O`, with 0.0959%. Then `COc1cc(C(=O)OCCCN2CCCN(CCCOC(=O)c3cc(OC)c(OC)c(OC)c3)CC2)cc(OC)c1OC`, with 5.07% [at 35.5 µM]; and `Nc1ccccc1S(=O)(=O)c1ccccc1`, with 1.39%; and `NS(=O)(=O)c1ccc(N2CCCCS2(=O)=O)cc1`, with -0.589% [at 35.5 µM]. Consider `C[C@@H]1C[C@H]2O[C@@]3(O[C@@H]2C(C)(C)O)[C@H](O)[C@@]2(C)[C@@H]4CC[C@H]5C(C)(C)[C@@H](O[C@@H]6OC[C@@H](O)[C@H](O)[C@H]6O)CC[C@@]56C[C@@]46CC[C@]2(C)[C@@H]13`, for which the “activation” value was -0.91% [at 35.5 µM]. On to `CN(C)CCN(Cc1ccsc1)c1ccccn1`, for which the “activation” value was -1.15% [at 35.5 µM]. As for `CCC(=O)O[C@]1(C(=O)CCl)[C@@H](C)C[C@H]2[C@@H]3CCC4=CC(=O)C=C[C@]4(C)[C@@]3(F)[C@@H](O)C[C@@]21C`, the figure is -1.33% [at 35.5 µM]. In the case of `NCc1ccccc1Sc1ccccc1CO`, the “activation” value was 1.27% [at 35.5 µM]. For the compound `Cc1ccc(C(C)OC(=O)C2(C)CCC(C(=O)O)C2(C)C)cc1` (stereo not given), the “activation” value is -0.516% [at 35.5 µM]. Regarding `CCC(CC)Nc1ccc(C)c(C)c1`, the “activation” value was 3.27%. Consider `C=C(C)C(=O)OCC`, for which the “activation” value is -0.993%. As for `COc1ccc(S(=O)(=O)N2C(=O)[C@@](c3ccccc3OC)(N3C[C@H](O)C[C@H]3C(=O)N(C)C)c3cc(Cl)ccc32)c(OC)c1`, the figure is -0.952%; as for `CCCCCCCCCOS(=O)(=O)O`, 0.73%. Then `CC[N+]1(CC)CCC(=C(c2ccccc2)c2ccccc2)C1C` (stereo not given), with 1.89% [at 35.5 µM]; and `Nc1cc(C(=O)O)c(O)c(S(=O)(=O)O)c1`, with -0.0056%. Turning to `Cc1[nH]c(C)c(Cl)c(=O)c1Cl`, the activation is -0.25% [at 15.8 µM]. As for `CC(=O)[O][Al][O]C(C)=O`, the figure is 0.193%.

As for `CN(Cc1ccc(C(C)(C)C)cc1)Cc1cccc2ccccc12`, the “activation” value was 2.03% [at 35.5 µM].

Turning to `OCCNCc1ccccc1`, the “activation” value was 0.0221%.

With `CCC(C)(C)CC`, the “activation” value was -1.02%.

For `CCCCC`, the “activation” value was -0.915%.

Take `CCCCC(CC)CN1C(=O)C2C3C=CC(C3)C2C1=O` (stereo not given): the “activation” value is 3.74%.

For the compound `C/C=C/C(=O)CC`, the activation is -0.782% [at 15.8 µM]. Then `CC(CC=O)c1ccccc1` (stereo not given), with -1.02%; and `O=C1CCCCCCCCCCCC(=O)OCCO1`, with 0.241%; and `CCN(CC)CCOC(=O)C(c1ccccc1)C1CCCCC1` (stereo not given), with 0.0449% [at 35.5 µM].

The record behind these values is PubChem BioAssay (Tox21).
